# Results published in PubChem BioAssay.
# Activity calls are given as the source filed them.
# Tests used:
# [1] = small molecules captured by biotinylated probe aFSTL3 – biochemical, small-molecule microarray, fluorescence 635/667, stem cell growth factor project, primary screen (AID 1064); conditions: higher = more signal;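 also: measures binding of the biotinylated anti-FSTL3 antibody to printed compounds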
# [2] = binders from COS7 lysate, DM2A8 probe, primary screen, torsin A project, cell lysate, small-molecule microarray, fluorescence 635/667 (AID 1065); conditions: higher = more signal, COS7 lysate expressing mutant human TOR1A
# [3] = small molecules captured by biotinylated probe aFGF2 – biochemical, small-molecule microarray, fluorescence 635/667, stem cell growth factor project, primary screen (AID 1067); conditions: higher = more signal;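 also: measures binding of biotinylated aFGF2 protein to printed compounds on slides; z-score merges feature fluorescence and signal-to-noise across triplicate slides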
# [4] = small molecules captured by biotinylated probe aFGF10 – biochemical, small-molecule microarray, fluorescence 635/667, stem cell growth factor project, primary screen (AID 1071); conditions: higher = more signal;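 also: score merges 667 nm spot intensity and signal to noise from triplicate slides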
# [5] = biological target: Neurogenic locus notch homolog protein 2 (Homo sapiens) (UniProt Q04721); assay: small molecules binding Notch2 protein – biochemical, small-molecule microarray, 635 nm fluorescence, stem cell growth factors, primary screen (AID 1073); conditions: higher = more signal
# Chain of Neurogenic locus notch homolog protein 2 (Homo sapiens) (Q04721 whole entry, looked up, canonical isoform): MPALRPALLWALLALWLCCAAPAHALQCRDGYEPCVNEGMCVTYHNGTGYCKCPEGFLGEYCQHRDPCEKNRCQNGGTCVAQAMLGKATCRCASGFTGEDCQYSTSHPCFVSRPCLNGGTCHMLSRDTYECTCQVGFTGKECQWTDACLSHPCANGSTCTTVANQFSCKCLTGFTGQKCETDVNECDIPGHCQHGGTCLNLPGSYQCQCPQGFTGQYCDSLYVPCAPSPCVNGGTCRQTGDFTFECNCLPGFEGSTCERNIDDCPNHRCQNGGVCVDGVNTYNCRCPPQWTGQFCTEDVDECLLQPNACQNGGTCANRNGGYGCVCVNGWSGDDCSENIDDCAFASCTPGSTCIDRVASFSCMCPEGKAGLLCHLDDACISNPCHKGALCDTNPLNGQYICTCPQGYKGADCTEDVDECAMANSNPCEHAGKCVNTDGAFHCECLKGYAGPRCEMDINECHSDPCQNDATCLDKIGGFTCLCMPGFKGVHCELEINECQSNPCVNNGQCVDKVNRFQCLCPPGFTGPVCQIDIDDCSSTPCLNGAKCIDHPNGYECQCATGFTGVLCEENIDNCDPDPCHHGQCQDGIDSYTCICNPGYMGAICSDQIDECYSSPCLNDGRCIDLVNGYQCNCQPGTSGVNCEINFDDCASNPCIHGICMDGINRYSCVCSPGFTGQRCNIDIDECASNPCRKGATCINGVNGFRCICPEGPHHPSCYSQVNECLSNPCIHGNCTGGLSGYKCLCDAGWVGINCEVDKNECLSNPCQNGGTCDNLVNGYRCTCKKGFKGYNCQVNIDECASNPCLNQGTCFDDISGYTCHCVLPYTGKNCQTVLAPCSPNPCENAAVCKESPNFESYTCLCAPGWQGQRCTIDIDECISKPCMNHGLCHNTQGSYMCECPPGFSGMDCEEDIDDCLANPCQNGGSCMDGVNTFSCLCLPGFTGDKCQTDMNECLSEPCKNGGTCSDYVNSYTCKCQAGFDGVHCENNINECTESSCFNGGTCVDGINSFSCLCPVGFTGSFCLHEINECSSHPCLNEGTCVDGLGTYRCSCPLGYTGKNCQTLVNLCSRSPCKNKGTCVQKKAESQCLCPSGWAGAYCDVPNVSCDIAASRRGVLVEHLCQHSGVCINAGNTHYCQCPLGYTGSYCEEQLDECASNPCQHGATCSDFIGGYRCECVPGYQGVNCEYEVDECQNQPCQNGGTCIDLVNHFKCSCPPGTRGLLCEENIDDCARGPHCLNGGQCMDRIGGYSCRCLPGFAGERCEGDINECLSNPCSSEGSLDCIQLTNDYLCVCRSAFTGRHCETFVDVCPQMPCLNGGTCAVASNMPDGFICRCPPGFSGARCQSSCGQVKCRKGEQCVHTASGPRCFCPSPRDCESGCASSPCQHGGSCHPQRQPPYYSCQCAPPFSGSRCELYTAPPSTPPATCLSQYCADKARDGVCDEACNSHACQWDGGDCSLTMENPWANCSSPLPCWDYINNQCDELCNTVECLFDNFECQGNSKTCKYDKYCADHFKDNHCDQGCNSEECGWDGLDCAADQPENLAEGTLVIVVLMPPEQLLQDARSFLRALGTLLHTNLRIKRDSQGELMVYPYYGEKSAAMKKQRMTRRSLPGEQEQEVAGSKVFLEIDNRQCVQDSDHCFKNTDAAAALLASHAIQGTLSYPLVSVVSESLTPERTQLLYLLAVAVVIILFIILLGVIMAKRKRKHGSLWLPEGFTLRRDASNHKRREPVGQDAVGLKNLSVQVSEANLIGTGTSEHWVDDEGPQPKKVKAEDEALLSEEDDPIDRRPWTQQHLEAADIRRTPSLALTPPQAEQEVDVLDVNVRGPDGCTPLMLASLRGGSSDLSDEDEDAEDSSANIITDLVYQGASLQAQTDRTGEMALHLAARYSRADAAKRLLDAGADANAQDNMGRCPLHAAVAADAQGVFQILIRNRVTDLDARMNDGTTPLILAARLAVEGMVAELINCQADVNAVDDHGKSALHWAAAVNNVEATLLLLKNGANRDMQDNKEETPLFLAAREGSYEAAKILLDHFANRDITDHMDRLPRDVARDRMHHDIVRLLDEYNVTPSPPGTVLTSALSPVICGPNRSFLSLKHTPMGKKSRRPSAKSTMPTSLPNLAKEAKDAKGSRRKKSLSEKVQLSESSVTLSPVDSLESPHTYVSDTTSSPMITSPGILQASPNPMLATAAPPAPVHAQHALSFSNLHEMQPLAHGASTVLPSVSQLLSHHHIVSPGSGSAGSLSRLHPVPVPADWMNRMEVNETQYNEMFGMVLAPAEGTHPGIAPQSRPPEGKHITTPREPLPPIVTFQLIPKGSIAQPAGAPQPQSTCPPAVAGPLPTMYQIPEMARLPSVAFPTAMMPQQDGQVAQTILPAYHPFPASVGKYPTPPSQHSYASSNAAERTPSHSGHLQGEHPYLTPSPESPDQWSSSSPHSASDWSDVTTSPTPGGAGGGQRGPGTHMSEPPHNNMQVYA
# [6] = biological target: Pro-neuregulin-1, membrane-bound isoform (Homo sapiens) (UniProt Q02297); assay: small molecules binding neuregulin-1 protein – biochemical, small-molecule microarray, fluorescence 635/667, psychiatric disease protein project, primary screen (AID 1075); conditions: NRG1 binding, 635 nm fluorescence, higher = more signal;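 also: score combines 667 nm spot fluorescence with signal to noise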
# Chain of Pro-neuregulin-1, membrane-bound isoform (Homo sapiens) (Q02297 whole entry, looked up, the tested form may be a part, canonical isoform): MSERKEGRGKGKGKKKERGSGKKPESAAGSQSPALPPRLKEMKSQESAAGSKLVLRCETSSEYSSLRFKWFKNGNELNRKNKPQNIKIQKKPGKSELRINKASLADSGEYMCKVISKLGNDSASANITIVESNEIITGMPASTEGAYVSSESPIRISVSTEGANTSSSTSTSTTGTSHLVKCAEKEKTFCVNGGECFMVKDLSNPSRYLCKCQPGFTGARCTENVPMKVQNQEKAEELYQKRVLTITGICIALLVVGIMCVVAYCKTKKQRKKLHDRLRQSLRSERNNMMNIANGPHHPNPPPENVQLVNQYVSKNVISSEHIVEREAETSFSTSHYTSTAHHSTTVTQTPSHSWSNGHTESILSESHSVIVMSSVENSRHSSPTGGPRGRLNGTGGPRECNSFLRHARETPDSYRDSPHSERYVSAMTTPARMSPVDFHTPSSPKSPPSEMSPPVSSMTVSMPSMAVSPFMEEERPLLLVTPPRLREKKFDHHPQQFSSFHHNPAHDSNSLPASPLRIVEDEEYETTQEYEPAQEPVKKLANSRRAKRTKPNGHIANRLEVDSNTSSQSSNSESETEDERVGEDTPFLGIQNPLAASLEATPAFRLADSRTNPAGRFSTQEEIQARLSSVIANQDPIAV
# [7] = system: Neuregulin-1 EGF-like domain; assay: small molecules binding NRG1 EGF domain – biochemical, small-molecule microarray, 635 nm fluorescence, primary screen (AID 1081); conditions: higher = more signal;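 also: binding of the protein to compounds printed on small-molecule microarray slides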
# [8] = FRG1 expression reporter modulators in myotubes – cell-based, C2C12 myotubes, firefly/Renilla luciferase, luminescence, FRG1 inhibition for FSHD, primary screen (AID 1084); conditions: FRG1 promoter luciferase, higher = more signal, called active from +8 up or from −8 down
# [9] = small molecules captured by biotinylated probe aFST – biochemical, small-molecule microarray, fluorescence 635/667, stem cell growth factor project, primary screen (AID 1086); conditions: higher = more signal;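 also: score merges 667 nm fluorescence with signal-to-noise of each printed compound spot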
# [10] = binders of probe aHhip on microarray, primary screen, stem cell growth factor project, biochemical, small-molecule microarray, fluorescence 635/667 (AID 1087); conditions: higher = more signal;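 also: score merges spot fluorescence at 667nm with spot signal to noise ratio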
Compound,composite z-score [1],composite z-score [2],composite z-score [3],composite z-score [4],composite z-score [5],composite z-score [6],composite z-score [7],z-score [8],composite z-score [9],composite z-score [10]
C=CC1=C[C@H](O)[C@@H]2O[C@@H]2C12OCCCO2,-0.0605,0.2,-0.204,0.206,0.0754,0.122,0.35,0.293 (inactive),-0.136,0.0274
COc1ccc(C#C[C@@H]2C=C[C@H](OC(C)=O)[C@@H](COC(C)=O)O2)cc1,-0.068,0.101,-0.0769,0.288,0.395,0.198,-0.0975,0.742 (inactive),-0.0985,-0.191
Cc1cc2c(nc1C)CCCN2CC(O)CN1CCCc2nc(C)c(C)cc21,0.472,1.49,0.178,0.204,0.4,0.752,0.998,-0.0397 (inactive),0.759,1.35
C=CC[C@@H]1C=C[C@H](ON=C(C)CCC(=O)OC[C@H]2O[C@H](C#Cc3ccccc3)C=C[C@@H]2Oc2ccc(C)cc2)[C@@H](CO)O1,-0.566,0.692,0.0624,0.782,1.12,0.661,0.984,-0.349 (inactive),0.203,0.0373
O=C(NN=C1C[C@@H](O)[C@@H](O)[C@@H]2[C@@H]3C(=O)N(C4CCCCC4)C(=O)[C@@H]3CC[C@H]12)OCc1ccccc1,1.01,0.553,0.0679,0.0977,1.1,-0.131,-0.287,-0.242 (inactive),0.324,-0.558
CC=CC1=C(CO)C(=O)[C@@H]2O[C@@H]2C1=O,-0.538,-0.45,-0.093,0.0736,-0.126,-0.719,0.687,-0.078 (inactive),-0.212,-0.0994
CO[C@H]1COC(=O)[C@H](C)NC(=O)[C@@H](C)COC(=O)[C@H]2CCCN2C(=O)CC=C[C@H]1C,-0.403,1.06,-0.216,0.347,0.338,-0.499,0.175,-0.345 (inactive),-0.0694,-0.179
COc1ccc(COC(=O)NN=C2C[C@@H](O)[C@@H](O)[C@@H]3[C@@H]4C(=O)N(c5ccc(F)cc5F)C(=O)[C@@H]4CC[C@H]23)cc1,1.64,-0.398,-0.128,-0.088,-0.412,0.461,0.179,0.398 (inactive),1.28,-0.0645
O=C1OCCC=C1C(O)CCc1ccccc1 (stereo not given),-0.209,0.652,-0.0885,0.37,0.327,-0.192,0.375,0.667 (inactive),0.285,-0.0645
O=C1[C@H]2[C@H]3[C@H](O)[C@H](O)CC(=NOCc4ccccc4)[C@@H]3CC[C@H]2C(=O)N1C[C@@H]1CCCO1,-0.278,-0.22,-0.116,-0.125,0.176,0.0461,-0.288,1.36 (inactive),0.271,-0.27
COC(=O)CC=C[C@@H](C)[C@@H](C=NO[C@@H](C)c1cn([C@H](CO)Cc2ccccc2)nn1)NS(=O)(=O)c1ccc(C)cc1,-0.315,0.712,-0.161,0.166,0.0829,-0.0443,0.75,-1.1 (inactive),0.279,0.251
CCOC(=O)NN=C1C[C@@H](O)[C@@H](O)[C@@H]2[C@@H]3C(=O)N(Cc4ccc5c(c4)OCO5)C(=O)[C@@H]3CC[C@H]12,-0.428,0.0687,-0.113,-0.388,-0.434,0.279,0.678,0.855 (inactive),0.625,-0.0645
COc1ccc(O[C@H]2C=C[C@@H](c3ccccc3)O[C@@H]2COC(=O)CCC(C)=NOC[C@@H](O)[C@H]2O[C@@H]3OC(C)(C)O[C@@H]3[C@H]2O)cc1,-0.522,0.62,-0.102,0.497,0.624,0.0094,0.724,0.452 (inactive),0.659,-0.0994
CCOC(=O)[C@H](Cc1ccccc1)NC(=O)CCC1CC(OC(=O)NCCc2ccc(F)cc2)CC2(CCCC(COC(=O)NCCCN3CCCC3=O)O2)O1 (stereo not given in full),-0.478,0.291,-0.0628,0.328,1.16,0.533,0.394,-1.9 (inactive),0.326,-0.0994
CCOC(=O)C1=NO[C@@]2(C=C(Br)C3(OCCCO3)[C@H]3O[C@H]32)C1,0.224,0.0735,-0.116,1.05,0.282,-0.467,0.646,0.0274 (inactive),0.248,0.0972
COc1ccc(O[C@H]2C=C[C@@H](c3ccccc3)O[C@@H]2CON=C(C)C)cc1,0.332,-0.0694,0.0333,-0.531,-0.286,0.112,-0.0241,0.359 (inactive),-0.195,0.107
COC(=O)[C@@H]1CC[C@H](C)[C@@H](c2ccc(C)cc2)N1C(=O)c1ccc(C=NOCC[C@@H]2C=C[C@H](OC(C)=O)[C@@H](COC(C)=O)O2)cc1,-0.381,0.333,-0.11,0.332,0.7,0.102,0.61,0.579 (inactive),0.0627,0.0505
C[C@@H](c1ccccc1)N1C(=O)[C@H]2[C@H]3[C@H](O)[C@H](O)CC(=NOCc4ccccc4)[C@H]3CC[C@H]2C1=O,-0.393,0.0852,-0.0667,0.0945,0.39,0.381,1.22,-0.405 (inactive),0.317,-0.0383
C=CC[C@@H]1C=C[C@H](ON=C2[C@H]3CCn4c(=O)n(-c5ccccc5)c(=O)n4[C@H]3[C@H](O)[C@@H]3O[C@H]23)[C@@H](CO)O1,-0.356,0.189,-0.065,0.274,0.502,0.19,0.0586,-0.299 (inactive),0.0716,0.104
CC(CCC(=O)OC[C@H]1O[C@H](C#Cc2ccccc2)C=C[C@@H]1Oc1ccc(C)cc1)=NO[C@H](C)c1cn([C@H](CO)Cc2ccccc2)nn1,-0.544,-0.0618,-0.122,0.191,0.369,0.527,0.529,0.546 (inactive),0.337,-0.211
CC(=O)OC[C@H]1O[C@@H](ON=C(C)CCN2CCCc3nc(C)c(C)cc32)[C@H](OC(C)=O)[C@@H](OC(C)=O)[C@@H]1OC(C)=O,-0.63,0.165,-0.127,0.76,1.41,0.394,1.07,0.935 (inactive),0.139,-0.0618
CCOC(=O)[C@H](CC(C)C)NC(=O)CCC1CC(OC(=O)NCc2cccc3ccccc23)CC2(CCCC(COC(=O)NCCOC)O2)O1 (stereo not given in full),-0.56,0.071,-0.0216,0.482,1.36,1.27,0.931,-0.0725 (inactive),0.754,-0.214
O=C1CCCC=C1C(O)CCCCBr (stereo not given),0.383,-0.0756,-0.0695,0.0586,0.948,0.932,0.0079,6.9 (inactive),0.227,-0.0994
